For 40 compounds, growth results are on record in PubChem BioAssay (NCI).

About 83,000 compounds went through this panel and 20% of them were active in at least one assay; those are over-represented in the sample as a whole.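 Plates (96-well) were seeded with cells, treated with compound at one concentration, and incubated for 48 hours before percent growth was determined.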 Active and inactive are the calls of the source.

The subject of this experiment is MCF7 breast. Description: NCI-60 one-dose screen, 48 h (100 = growth as untreated, 0 = no growth, -100 = all killed). The note with it: 10 µM unless noted. As to the method: Growth inhibition of the MCF7 human tumor cell line is measured as a screen for anti-cancer activity. Cells are grown in 96 well plates and exposed to the test compound for 48 hours. Compounds are tested at a single concentration, which is 10^-5 M for most compounds. The reported endpoint is percent growth (GI% or GIPRCNT), where numbers from 0 - 100% represent growth inhibition, and numbers from -100% - 0 represent cell death. For example, a value of 40 represents 60% growth inhibition. A value of 0 means no net growth occurred over the course of the experiment. A value of -40 indicates 40% of cells at the beginning of the experiment died by the end of the experiment. A value of -100 means all cells are dead at the end of the experiment.
NCI-60 Human Tumor Cell Lines Screen was performed using the standard one-dose NCI protocol, which is described in more detail at https://dtp.cancer.gov/discovery_development/nci-60/default.htm.
Compounds with GIPRCNT values below 10 were considered active. Activity score was based on GIPRCNT using the following formula: […]
Score is 0 for GIPRCNT values of 100 or above, 50 for GIPRCNT values of 0, and 100 for GIPRCNT values of -100.
As for `CN(C)CCCn1c2c(c3ccc(-c4ccn[nH]4)cc3c1=O)C(=O)c1ccccc1-2`, the growth is 9.49% (active).

`CC(C)Cc1ccc(C(C)C(=O)NCc2c[nH]c3ccc(Cl)cc23)cc1` (stereo not given): the growth was 89.5% (inactive).

For the compound `S=c1[nH]cccc1-c1nnc2n1Nc1nc3ccccc3cc1CS2`, the growth was 103% (inactive).

For `CCNC(=O)c1[nH]cc(-c2ccc(OC)cc2)c1-c1cc(OC)c(OC)c(OC)c1`, the growth is 24.4% (inactive).

`Nc1nc(SN=Nc2ccc(S(N)(=O)=O)cc2)c2[nH]cnc2n1`: the growth was 7.59% (active).

Turning to `c1ccc(Cn2nc3c(c2-c2ccccc2)-c2oncc2CC3)cc1`, the growth was 82.5% (inactive).

In the case of `ClCC1(Cn2cnc3c(Cl)nc(Cl)nc32)COC1`, the growth was 76.1% (inactive).

Regarding `Cc1ccc(Nc2cc(=S)nc(N)[nH]2)cc1C`, the growth is 88.5% (inactive).

Regarding `Clc1cc(Cl)cc(N2N=C(c3cccc(Nc4ccncc4)c3)CC2c2ccc(Br)cc2)c1` (stereo not given), the growth is -46.4% (active).

Turning to `CCN1C(=O)N(CC)C2NC(SC)=NC21` (stereo not given), the growth is 99.3% (inactive).

With `NNC(=O)/C(=C\c1ccc([N+](=O)[O-])cc1)CC(=O)c1ccc(Cl)c(Cl)c1`, the growth was 73.8% (inactive).

For the compound `COc1ccc(-c2nc3sccn3c2/C=C/C(=O)c2cc(OC)c(OC)c(OC)c2)cc1`, the growth was 17.2% (inactive).

On to `COc1ccc(C(=O)c2cc3c(N)c(C(=O)Nc4cccc(Cl)c4)sc3nc2C)cc1`, for which the growth is 26.5% (inactive).

`COC(=O)Nc1ccc(NC(=O)OC)cc1`: the growth is 92.1% (inactive).

Regarding `O=C1NC(=S)NC(=O)C1=Cc1cccc(C=C2C(=O)NC(=S)NC2=O)c1`, the growth was 96.8% (inactive).

As for `COc1cc(C2CC(c3cccc(Nc4ccncc4)c3)=NN2c2ccccc2)cc(OC)c1OC` (stereo not given), the growth was 13.7% (inactive).

For `COc1ccc(-n2cc(-c3cc(OC)c(OC)c(OC)c3)n(C(C)=O)c2=O)cc1`, the growth was 71.5% (inactive).

Regarding `Cc1[nH]n(-c2cccc(Cl)c2)c(=O)c1/C=C1\C=Nc2ccc(Br)cc21`, the growth was 33.9% (inactive).

On to `CS(=O)(=O)Nc1cc(-c2ccc3ncnc(Nc4ccc5[nH]ncc5c4)c3c2)cnc1Cl`, for which the growth is 38.5% (inactive).

In the case of `O=C1c2ccccc2-c2c1c1c(NCCCO)nc3ccccc3c1n2Cc1ccccc1`, the growth is -23.2% (active).

For the compound `CC(=O)Nc1ccc(C(=O)Nc2cc(-c3ccccc3)ccc2N)cc1`, the growth was 55.6% (inactive).

As to `Cn1/c(=N/NC(N)=S)ccc2ccccc21`, the growth is 37.4% (inactive).

For the compound `CC1=CC[C@@H]2CC[C@]3(C)[C@H](CC[C@@H]4[C@@]5(C)CCCNC(C)(C)[C@@H]5CC[C@]43C)[C@H]2[C@@H]1C`, the growth is -28.2% (active).

In the case of `CC(=O)OCC(=O)[C@@]1(O)CC[C@H]2[C@@H]3CC(=C(Br)Br)C4=CC(=O)CC[C@]4(C)[C@H]3C(=O)C[C@@]21C`, the growth is 84.4% (inactive).

Take `N/C(=N\N=C\c1cc2ccccc2[nH]1)N/N=C/c1cc2ccccc2[nH]1`: the growth is 69.8% (inactive).

Turning to `CN1CCN(C(=O)OCc2nc3c(N4CCOCC4)nc(-c4ccccc4)nc3n2C)CC1`, the growth is -64.3% (active).

For `COc1ccc(C(=O)/C=C/c2c(OC)cc(OC)cc2OC)c(OC)c1`, the growth is 21.4% (inactive).

Consider `COc1ccc(/C=C(/c2ccccc2)[N+](=O)[O-])cc1`, for which the growth was -31.3% (active).

For `CN(C)C(=O)c1cc2cnc(Nc3ccc(-c4csc5c(=O)cc(N6CCOCC6)oc45)cc3)nc2n1C1CCCC1`, the growth was -46.8% (active).

Consider `CCN(CC)CCCC(C)Nc1c2c(nc3ccc(OC)cc13)CCCC2` (stereo not given), for which the growth was 91.4% (inactive).

Regarding `O=C1Nc2ccccc2/C1=N/c1nc(-c2ccc(Cl)cc2)cs1`, the growth is 52.6% (inactive).

In the case of `COC(=O)Nc1nc2ccc(C(=O)c3cccc(I)c3)cc2[nH]1`, the growth was 17.6% (inactive).

For the compound `COc1ccc(C(O)c2cc3c(N)c(C(=O)Nc4ccc(Br)cc4)sc3nc2C)cc1` (stereo not given), the growth is 18.6% (inactive).

On to `Fc1ccc2nc3c(cc2c1)CSc1nnc(-c2ccc[nH]c2=S)n1N3`, for which the growth is 98.7% (inactive).

As to `Fc1ccc(C2CC(c3cccc(Nc4ccncc4)c3)=NN2c2ccccc2)cc1` (stereo not given), the growth is 8.89% (active).

For the compound `C[C@H]1[C@H](C)CC[C@]2(CO)CC[C@]3(C)C(=CC[C@@H]4[C@@]5(C)Cc6c([nH]c7ccccc67)C(C)(C)[C@@H]5CC[C@]43C)[C@H]12`, the growth was 74.1% (inactive).

`CC(=O)Nc1ccc(S(=O)(=O)NC2CCCCC2)cc1`: the growth was 96.9% (inactive).

For the compound `N#Cc1cc(-c2nc3ccccc3s2)c(=O)n(NS(=O)(=O)c2ccc(Cl)cc2)c1N`, the growth was 99.9% (inactive).

As to `CC(c1ccccc1)n1ccnc1CO` (stereo not given), the growth was 97.3% (inactive).

With `C[C@@H]1CN(Cc2ccc(/C=C/c3n[nH]c4ccc5nc(-c6cn[nH]c6C(F)(F)F)c6c(c5c34)CCCC6)cc2)C[C@H](C)O1`, the growth is 12.4% (inactive).
